From PubChem BioAssay
ClpP mod = qHTS Assay for Activators of ClpP | purified B. subtilis ClpP, FRET peptide cleavage, 20 min | AID 651965, 2013 | 340,000 tested, 1.9% active | ATP-dependent Clp protease proteolytic subunit (Bacillus subtilis (strain 168)), P80244 | Potency, µM (top dose mostly 57.5 µM), for the others: at the top dose activity change, negative = active; active = well fitted falling curve with a large enough effect; inconclusive = small, poorly fitted or top-dose-only effect; inactive = no such curve, though single readings can be large or run the other way; also: potency is read from the fitted curve at half-maximal effect; the source files actives as falling curves though it sought activators and does not explain the sign; nearly all actives have a fitted effect of over 65% in size
Target sequence (P80244 whole entry, looked up): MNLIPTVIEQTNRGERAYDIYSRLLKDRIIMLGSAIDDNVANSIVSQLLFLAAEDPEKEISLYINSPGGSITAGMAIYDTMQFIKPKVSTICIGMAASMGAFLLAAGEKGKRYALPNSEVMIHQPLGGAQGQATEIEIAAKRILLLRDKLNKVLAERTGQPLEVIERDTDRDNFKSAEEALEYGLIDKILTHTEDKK
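Buffer: 100 mM Tris/HCl pH8, 100 mM KCl, 0.05% low protease BSA, 2.5% glycerol, 0.01% Tween-20. ClpP 10 microg/mL final; 20 min RT; delta FRET normalized to ADEP and DMSO controls.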
DT40 TDP1 no CPT = qHTS for Inhibitors of human tyrosyl-DNA phosphodiesterase 1 (TDP1): qHTS in cells in absence of CPT | DT40 Tdp1-/- hTDP1 cells, no CPT, ATP luminescence, 48 h | 420,000 tested, 15% active | Potency, µM (top dose mostly 46.2 µM), inactives show at the highest dose activity change, negative = growth inhibition, most hits filed as inhibitors | AID 686978, 2013; also: potency is read from the fitted curve at half-maximal effect; % is scaled to controls: 0 for no effect and ±100 for the full control effect; nearly all actives have a fitted effect of over 55% in size
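DT40 Tdp1-/-;hTDP1 cells, no CPT (DMSO vehicle only), 400 cells/well; compounds pin-transferred; ≥48 hr, 37 °C; CellTiter-Glo 30 min RT dark, luminescence read.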
DRD3 antagonist = blocks the human D3 dopamine receptor; P35462; D3R cells, DiscoveRx beta-arrestin luminescence, antagonist mode; active compounds read low; max response, negative = inhibition, %; 360,000 tested, 2.5% active; AID 652054; in the data active = max response below about -50%; inconclusive = no clear call, values can overlap the other calls; also: % is scaled to controls: 0 for no effect and ±100 for the full control effect
Target sequence (P35462 whole entry, looked up): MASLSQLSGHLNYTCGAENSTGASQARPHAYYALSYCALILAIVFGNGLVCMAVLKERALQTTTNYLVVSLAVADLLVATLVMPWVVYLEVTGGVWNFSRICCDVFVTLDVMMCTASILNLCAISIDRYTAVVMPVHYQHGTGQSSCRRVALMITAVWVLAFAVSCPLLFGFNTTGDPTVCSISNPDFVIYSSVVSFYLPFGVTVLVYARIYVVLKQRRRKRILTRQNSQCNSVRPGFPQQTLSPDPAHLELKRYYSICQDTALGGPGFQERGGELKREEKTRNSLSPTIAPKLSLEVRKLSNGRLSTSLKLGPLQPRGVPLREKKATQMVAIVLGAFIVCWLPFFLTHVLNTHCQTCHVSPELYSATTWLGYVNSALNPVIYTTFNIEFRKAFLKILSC
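Cells expressing the human receptor were seeded at 1500 cells/well, incubated overnight at 37 degrees C in 5% CO2, then exposed to library compounds with dopamine controls for 90 minutes at 37 degrees C before luminescent detection.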
TDP1 cell CPT = growth inhibition of DT40 Tdp1-/-;hTDP1 cells with camptothecin (screen for TDP1 inhibitors); Potency, µM (doses to about 46.2 µM), inactives show top-dose activity change, negative = growth inhibition, most hits filed as inhibitors; chicken DT40 Tdp1-/-;hTDP1 cells + 20 nM CPT, ATP luminescence, 48 h; 420,000 tested, 12% active; also: potency is read from the fitted curve at half-maximal effect; % is scaled to controls: 0 for no effect and ±100 for the full control effect; nearly all actives have a fitted effect of over 55% in size
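Chicken DT40 Tdp1-/- cells stably complemented with human TDP1 were seeded at 400 cells/well in medium containing 20 nM camptothecin, exposed to pin-transferred compounds, and grown at 37 °C for at least 48 hr. Viability was read as ATP luminescence.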
IL1B secr inh = inflammasome signaling inhibition, IL-1 beta readout; THP-1 LPS/ATP IL-1B secretion, AlphaLISA, 16 h; active compounds read low; activity change, % at 57.5 µM; 360,000 tested, 4.7% active; in the data active = activity change below about -50%; inconclusive = mostly about -30% to -49%; also: % is scaled to controls: 0 for no effect and ±100 for the full control effect
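THP-1 cells pretreated 1 hr with compounds (up to 57.5 uM final), then stimulated with LPS (250 ng/mL final) plus ATP (1.25 mM final); secreted IL-1B measured by AlphaLISA after 16 hr, decreased signal indicating inhibition.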
DRD3 agonist = activates the human D3 dopamine receptor. P35462. D3R DiscoveRx beta-arrestin cells, luminescence, 90 min. max activation, %. 410,000 tested, 0.58% active. AID 652048; in the data active = max activation above about 30%; also: 0% is about no effect
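Cells at 1500/well, incubated overnight, then treated with pinned compounds (dopamine as control) for 90 min at 37 degrees C. DiscoveRx reagent added for 30 - 60 minutes at room temperature; luminescence read.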
Numbers without * were called inactive. This is a sample that favours compounds with a hit; in the whole collection about 21% have one here. Unless noted, calls follow the shape of the dose curve; as a rule, active = well fitted inhibition curve with a large enough effect; inconclusive = small, poorly fitted or top-dose-only effect; inactive = flat fitted curve, though single readings scatter.

For CC(C)[C@H](NC(=O)c1ccccc1F)C(=O)OCC(=O)Nc1sccc1C(N)=O the results were ClpP mod 0%, DT40 TDP1 no CPT 12µM*, DRD3 antagonist 12, TDP1 cell CPT inconclusive, IL1B secr inh 29 and DRD3 agonist 4.
For COC(=O)c1cc2oc(C)cc2n1CC(=O)N1CCCc2ccccc21 the results were ClpP mod 0%, DT40 TDP1 no CPT inconclusive, DRD3 antagonist -7, TDP1 cell CPT inconclusive, IL1B secr inh -25 and DRD3 agonist 3.
For CC(=O)C1=CCC(c2ccccc2)N(S(=O)(=O)c2ccccc2)C1 (stereo not drawn) the results were ClpP mod -2%, DT40 TDP1 no CPT 18µM*, DRD3 antagonist 11, TDP1 cell CPT 29µM*, IL1B secr inh -1 and DRD3 agonist -10.
For Cc1cccc(N2CCN(C(c3ccccc3)c3nnc(-c4ccccc4F)o3)CC2)c1C (stereo not drawn) the results were ClpP mod -6%, DT40 TDP1 no CPT 23µM*, TDP1 cell CPT 15µM* and DRD3 agonist -2.
For COc1cccc(C(N)=O)c1OC(=O)Cc1ccccc1F the results were DT40 TDP1 no CPT -27%, DRD3 antagonist -19, TDP1 cell CPT 8%, IL1B secr inh -5 and DRD3 agonist 7.
Screening CC(C)CCC[C@@H](C)[C@H]1CC[C@H]2[C@@H]3CC[C@@H]4C[C@H](O)CC[C@]4(C)[C@H]3CC[C@]12C returned DT40 TDP1 no CPT -20%, TDP1 cell CPT -10% and DRD3 agonist 5.
Screening CCCNC(=O)c1c(NC(=O)c2ccc(C)cc2)sc2c1CCCCC2 returned ClpP mod -1%, DT40 TDP1 no CPT -14%, TDP1 cell CPT inconclusive and DRD3 agonist 7.
Screening COc1cc(C2C(C#N)=C(N)Oc3c2ccc2ccccc32)ccc1OCC(=O)Nc1ccccc1C (stereo not drawn) returned ClpP mod -3%, DT40 TDP1 no CPT 26µM*, DRD3 antagonist 17, TDP1 cell CPT 21µM*, IL1B secr inh -2 and DRD3 agonist 2.
For O=C(C[C@H]1C[C@H](C(=O)N2CCOCC2)[C@@]2(CCC3CCCC3)c3[nH]c4ccc(Cl)cc4c3CCN2C1=O)NCCCn1ccnc1 the results were ClpP mod -1%, DT40 TDP1 no CPT inconclusive, DRD3 antagonist 3, TDP1 cell CPT inconclusive, IL1B secr inh -59* and DRD3 agonist 4.
`CC(=O)c1ccc(NC(=O)C2CCCN(C(=O)c3ccc(Cl)cc3)C2)cc1` (stereo not drawn) gave DT40 TDP1 no CPT 21µM*, DRD3 antagonist -22, TDP1 cell CPT 26µM*, IL1B secr inh 13 and DRD3 agonist -2.
For CC1(C(=O)NCC(F)(F)F)CCN1C(=O)C1(c2ccccc2)CC1 (stereo not drawn) the results were ClpP mod 0%, DT40 TDP1 no CPT -17%, DRD3 antagonist 0, TDP1 cell CPT -60%, IL1B secr inh -15 and DRD3 agonist -11.
For Cc1ccccc1-c1nc(Nc2ccncc2)c2ccccc2n1 the results were DT40 TDP1 no CPT -18% and TDP1 cell CPT -6%.
CCCCn1c(N)c(N(Cc2ccccc2OC)C(=O)c2ccc([N+](=O)[O-])s2)c(=O)[nH]c1=O was read as DT40 TDP1 no CPT 18µM*, DRD3 antagonist 3, TDP1 cell CPT inconclusive, IL1B secr inh 65 and DRD3 agonist -1.
COc1ccc(-c2ccc([C@H]3[C@H]4C=CC[C@@H](C)[C@@H]4C(=O)N3Cc3ccccc3)c(F)c2)cc1OC was read as ClpP mod 3%, DT40 TDP1 no CPT 16µM*, DRD3 antagonist -11, TDP1 cell CPT 18µM*, IL1B secr inh inconclusive and DRD3 agonist 0.
N#C/C(=C\C1CC=CCC1)c1nc2ccccc2[nH]1 (stereo not drawn) was read as ClpP mod 32µM*, DT40 TDP1 no CPT inconclusive, DRD3 antagonist -12, TDP1 cell CPT -13%, IL1B secr inh -52* and DRD3 agonist -5.
`COc1ccc(Cl)cc1NC(=O)N1CCC2(CC1)Oc1ccccc1C(=O)N2Cc1ccc(F)cc1` gave ClpP mod -2%, DT40 TDP1 no CPT inconclusive, TDP1 cell CPT inconclusive and DRD3 agonist 3.
For O=C(NCCCNC(=O)c1ccccc1)c1ccccc1 the results were DT40 TDP1 no CPT -16%, DRD3 antagonist -4, TDP1 cell CPT -2%, IL1B secr inh 2 and DRD3 agonist -5.
`COc1ccc(C(=O)N2CCCC(c3nc(SCc4ccccn4)ncc3C)C2)cc1F` (stereo not drawn) gave DT40 TDP1 no CPT 7.3µM* and TDP1 cell CPT 9.2µM*.
For Cc1cccc(/C=N/NC(=O)c2cc3c(s2)-c2ccccc2CC3)c1 the results were ClpP mod 28µM*, DT40 TDP1 no CPT 15µM*, DRD3 antagonist 15, TDP1 cell CPT 16µM*, IL1B secr inh 0 and DRD3 agonist 6.
`CCC1=C2CC[C@H]3C(=O)N(CC)C(=O)[C@H]3[C@H]2[C@@]2(Cc3ccccc3)C(=NCCOC)OC(=O)N2C1=O` gave ClpP mod -4%, DT40 TDP1 no CPT -10%, DRD3 antagonist 0, TDP1 cell CPT 2%, IL1B secr inh 1 and DRD3 agonist -8.
Screening Cc1ccc(C(=O)O/N=C(\N)Cc2ccc([N+](=O)[O-])cc2)c(Cl)c1 returned ClpP mod -3%, DT40 TDP1 no CPT 23µM*, DRD3 antagonist -29, TDP1 cell CPT inconclusive, IL1B secr inh inconclusive and DRD3 agonist -3.
COc1ccc(-c2cc(OC(=O)c3cccc(Cl)c3)c3c(C)oc(C)c3c(=O)c2)cc1OC was read as ClpP mod 1%, DT40 TDP1 no CPT inconclusive, TDP1 cell CPT inconclusive and DRD3 agonist -3.
`Cc1c(CCNC(=O)c2ccc(C(C)(C)C)cc2)sc2nc(-c3ccc(F)cc3)nn12` gave ClpP mod -4%, DT40 TDP1 no CPT 13µM*, TDP1 cell CPT 15µM* and DRD3 agonist 8.
`COc1cc(C(=O)NCC(c2cccnc2)N2CCc3ccccc32)cc(OC)c1OC` (stereo not drawn) gave ClpP mod 1%, DT40 TDP1 no CPT 21µM*, TDP1 cell CPT inconclusive and DRD3 agonist 4.
CN1CCN(Cc2c(O)ccc3c(=O)c(Oc4ccccc4Cl)c(C(F)(F)F)oc23)CC1 was read as ClpP mod 0%, DT40 TDP1 no CPT -7%, DRD3 antagonist -16, TDP1 cell CPT inconclusive, IL1B secr inh 8 and DRD3 agonist -9.
`COc1ccc(C(=O)NC2CCc3ccccc32)cc1OC1CCN(C(C)=O)CC1` (stereo not drawn) gave ClpP mod -5%, DT40 TDP1 no CPT inconclusive, DRD3 antagonist 0, TDP1 cell CPT -22%, IL1B secr inh 14 and DRD3 agonist 3.
For CCN(CC)S(=O)(=O)c1ccc(N2CCCCS2(=O)=O)cc1 the results were ClpP mod 1%, DT40 TDP1 no CPT -23%, TDP1 cell CPT -15% and DRD3 agonist -4.
